The values below come from the supplement of paper PMC4840960.

Structures can show the parent of a compound that is named as a salt.

Assay [1] relates to E18 rat cortical neuron-glia co-culture. As to the kind of experiment: fiber score / MBP score (myelination specific beyond OL differentiation) (ratio); higher = more myelination-specific MBP alignment. As to conditions: treatment time: 8 days (DIV5-DIV13). In short, it runs like this:
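Reported values are fiber score (continuous MBP fiber length per Olig2+ nucleus) divided by MBP score (thresholded MBP area × intensity per Olig2+ nucleus). They come from primary E18 rat cortical co-cultures treated with library compounds at 1 or 5 µM in myelination medium from DIV5 to DIV13, then fixed in 4 % paraformaldehyde, immunostained for MBP and Olig2 with DAPI, and analysed over four 10X fields per well in duplicate wells.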

The test system is the same in assay [2]. As to the kind of experiment: myelination (MBP fiber length per Olig2+ nucleus), % of 1 µM DAPT response (DMSO = 0) (% of DAPT); higher = more myelination, active = 50 or more. Particulars: treatment time: 8 days (DIV5-DIV13). The method, boiled down:
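Rat cortical co-cultures from E18 tissue were dissociated with papain and plated at 20,000 cells/well on 96-well plates coated with poly-d-lysine/laminin. From DIV5 to DIV13, library compounds were added at 1 or 5 µM in myelination medium. After fixation in 4 % paraformaldehyde, cultures were immunostained for MBP and Olig2 and counterstained with DAPI, and four 10X fields were analysed in each of duplicate wells. The myelination value is the length of continuous straight MBP fibers per Olig2+ nucleus, normalised so that 0.1 % DMSO is 0 and a 1 µM positive control is 100.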

Regarding `CC1CCN(CCCC(=O)c2ccc(F)cc2)CC1` [Melperone hydrochloride], the “fiber score / MBP score” value was 0.816 in assay [1] (1 µM) and 0.519 in assay [1] (5 µM). For the same molecule, the figures for the myelination in assay [2] (1 µM) and in assay [2] (5 µM) were -4.39 (inactive) and -12.5 (inactive), respectively.
For the molecule `CNS(=O)(=O)Cc1ccc2[nH]cc(CCN(C)C)c2c1` [Sumatriptan], the figures for the “fiber score / MBP score” value in assay [1] (1 µM) and in assay [1] (5 µM) were 0.873 and 0.861, respectively. Moreover, the myelination in assay [2] (1 µM) is -5.51 (inactive); in assay [2] (5 µM) it was -5.9 (inactive).
With `NC(=O)N1c2ccccc2CC(=O)c2ccccc21` [Oxcarbazepine], the “fiber score / MBP score” value came to 1.02 in assay [1] (1 µM) and 1.17 in assay [1] (5 µM). Besides, the myelination is 3.46 (inactive) in assay [2] (1 µM) and 196 in assay [2] (5 µM).
In the case of `CO/N=C(\C(=O)N[C@@H]1C(=O)N2C(C(=O)O)=C(COC(N)=O)CS[C@H]12)c1ccco1` [Cefuroxime], the results for the “fiber score / MBP score” value in assay [1] (1 µM) and in assay [1] (5 µM) were 0.749 and 0.663, respectively. Also, the myelination in assay [2] (1 µM) is -44.2 (inactive); in assay [2] (5 µM), -51.7 (inactive).
For `NCc1ccc(S(N)(=O)=O)cc1` [Mafenide], in that order: 1.07, 0.912, 6.37 (inactive) and 3.49 (inactive).
For `Brc1c(NC2=NCCN2)ccc2nccnc12` [Brimonidine], in that order: 0.915, 0.784, -13.9 (inactive) and -32 (inactive).
As to `N=C(N)N` [Guanidine], the “fiber score / MBP score” value in assay [1] (1 µM) is 0.765; in assay [1] (5 µM), 0.71. Moreover, the results for the myelination in assay [2] (1 µM) and in assay [2] (5 µM) were -7.42 (inactive) and -8.57 (inactive), respectively.
On to `C[C@]12CCC(=O)C=C1CC[C@@H]1[C@@H]2CC[C@@]2(C)[C@H]1CC[C@]2(O)C(=O)CO` [Cortodoxone], for which the results for the “fiber score / MBP score” value in assay [1] (1 µM) and in assay [1] (5 µM) were 0.514 and 0.781, respectively. The figures for the myelination in assay [2] (1 µM) and in assay [2] (5 µM) were -16.7 (inactive) and -9 (inactive), respectively.
For `CCN1CCCC1CNC(=O)c1cc(S(N)(=O)=O)ccc1OC` (stereo not given) [Sulpiride], in that order: 0.858, 0.751, -10.3 (inactive) and -10.8 (inactive).
In the case of `CO[C@H]1/C=C/O[C@@]2(C)Oc3c(C)c(O)c4c(O)c(c(/C=N/N5CCN(C)CC5)c(O)c4c3C2=O)NC(=O)/C(C)=C\C=C\[C@H](C)[C@H](O)[C@@H](C)[C@@H](O)[C@@H](C)[C@H](OC(C)=O)[C@@H]1C` [Rifampicin], the “fiber score / MBP score” value was 0.964 in assay [1] (1 µM) and 0.704 in assay [1] (5 µM). Moreover, the results for the myelination in assay [2] (1 µM) and in assay [2] (5 µM) were 12.6 (inactive) and -2.96 (inactive), respectively.
